Test results reported in PubChem BioAssay.
Results filed as inconclusive are left out. The source made the active and inactive calls.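 Rule for the calls, unless noted: active = differentiation response of at least 50%, scaled between solvent and reference control, from cells with both markers; inactive = the rest.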

Key:
[1] = rapamycin-like changes in RPL19A-GFP expression – cell-based, S. cerevisiae, multiplex flow cytometry, primary screen (AID 1862; in the data active = percent of DMSO control GFP below about 86%;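 note: lower values mimic rapamycin by blocking the RPL19A rise seen in DMSO cells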); details: S. cerevisiae RPL19A-GFP strain, flow cytometry fluorescence, 3 h; at 10 µM; stronger effect = lower value
[2] = TOR pathway GLN3 branch reporter MEP2-GFP changes – S. cerevisiae, multiplex flow cytometry, primary screen (AID 1867;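 active = GFP response, as percent of the DMSO control, above the screen-wide mean plus 3 SD, about 139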;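 note: median GFP channel fluorescence of barcode-gated MEP2-GFP cells measured by flow cytometry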); details: S. cerevisiae MEP2-GFP strain, 3 h, at 10 µM, stronger effect = higher value, 100% means same as DMSO wells
[3] = TOR pathway RTG branch CIT2 reporter changes – S. cerevisiae, GFP fusion, multiplex flow cytometry, primary screen (AID 1870;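 active = percent response above a set limit, the screen-wide mean plus 3 SD, cut at about 130% in these data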;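 note: barcoded CIT2-GFP strain pooled with four other GFP strains with rapamycin as positive control; median GFP fluorescence per well over plate mean of DMSO wells so 100% = DMSO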); details: S. cerevisiae CIT2-GFP expression, 3 h, at 10 µM, stronger effect = higher value
[4] = TOR pathway LAP4-GFP level changes – S. cerevisiae, multiplex flow cytometry, primary screen (AID 1873;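 active = GFP signal, as percent of the solvent control, above the screen mean plus 3 SD, about 149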); details: S. cerevisiae LAP4-GFP expression, 3 h, at 10 µM, stronger effect = higher value
[5] = yeast AGP1-GFP level changes, GLN3 branch – cell-based, multiplex flow cytometry, S. cerevisiae, primary screen (AID 1887;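 active = GFP signal above the screen-wide mean plus 3 SD, that is over about 124.5% of the solvent control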;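 note: AGP1-GFP fusion strain of S. cerevisiae within a five-strain barcoded multiplex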); details: 3 h, at 10 µM, stronger effect = higher value
[6] = reduced mouse 2C T cell binding to pMHC/ICAM-1 vesicles – MLPCN validation set, flow cytometry, LFA-1/ICAM-1 modulator project, pilot screen (AID 2523;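 active = response below a set limit, under 55% cells CD8-positive and vesicle-bound, and CD8 cells' 90th-percentile brightness under 279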;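 for vesicle binding response: mean PE anti-B7-1 fluorescence of CD8+ cells relative to row control; 100% = QL9-loaded vesicles with DMSO vehicle in the same plate row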); details: 2C mouse CD8+ T cells, at 7 µM, stronger effect = lower value; double positive events: measured here: CD8+/vesicle+ event percentage
[7] = target: Integrin beta-1 (Homo sapiens) + Integrin alpha-4 (Homo sapiens) (UniProt P13612+P05556); assay: alpha4beta1 integrin LIBS antibody binding reduction – U937 cells, HUTS-21 mAb, flow cytometry, validation set, VLA-4 allosteric modulator project, pilot screen (AID 2674;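 active = inhibition above 50%, about 3 SD of the validation set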;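 note: antibody binding induced by the VLA-4 ligand LDV present at three times its Kd; 0% = LDV ligand with antibody and no compound and 100% = antibody without LDV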); details: HUTS-21 LIBS mAb binding, at 6.7 µM, stronger effect = higher value, binding induced by LDV ligand
[8] = calorie-restriction mimetic ROS inhibitors, yeast – validation compound set, pilot screen (AID 2706;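 active = superoxide response below 65% of plate, a cut near 3 SD across the whole screen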;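 note: yeast exposed to compound for one week at 30 degrees C before staining; 100% = mean of all compound wells on the same plate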); details: S. cerevisiae aging, superoxide DHE fluorescence; at 10 µM; stronger effect = lower value
[9] = target: Beta-adrenergic receptor kinase 1 (Homo sapiens) (UniProt P25098); assay: GRK2 binders displacing RNA aptamer, biochemical, validation, human GRK2, bead flow cytometry (AID 488806;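 active = aptamer binding inhibition above 30%, about 3 SD of noise from non-fluorescent compounds; inactive = inhibition at or below 30%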); details: bead-bound GRK2, FAM-aptamer displacement, at 10 µM, stronger effect = higher value
[10] = target: Beta-2 adrenergic receptor (Homo sapiens) (UniProt P07550); assay: agonist-induced loss of surface beta2AR – cell-based, FAP fluorogen, flow cytometry, validation set, pilot screen (AID 504459;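 active = percent response above 42, roughly 3 SD of non-fluorescent test compounds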;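 note: agonist-driven loss of surface beta2AR via internalization measured by FAP dye flow cytometry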); details: Am2.2-beta2AR cells, at 10 µM, stronger effect = higher value
[11] = target: AP-2 complex subunit beta (Homo sapiens) (UniProt P63010); assay: beta-arrestin/AP2 interaction blockers – biochemical, validation set, GST-AP2 beads, flow cytometry, pilot screen (AID 504541;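 active = inhibition above 54%, about 3 SD of non-fluorescent compounds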;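 note: AP2 carries R879A mutation and is captured from E. coli lysate; bead-bound FITC arrestin peptide fluorescence measuring arrestin peptide binding to AP2; 0% = DMSO wells and 100% = excess unlabeled arrestin peptide control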); details: FITC arrestin peptide, at 10 µM, stronger effect = higher value, AP2 beta2 appendage fragment, R879A mutant
[12] = cytosolic pH regulators acting via V-ATPase – S. cerevisiae, pHLuorin, HTS validation (AID 504600; in the data active = response above about 15%;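 note: plate controls were DMSO for no effect and reference compound for full effect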); details: V-ATPase proton transport, at 10 µM, stronger effect = higher value
[13] = system: anti-desmoglein-3 scFv antibody binding to human DSG3; assay: blockers of pathogenic pemphigus antibody–desmoglein-3 binding – biochemical, validation compound set, bead-based, flow cytometry, pilot screen (AID 588368;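 active = binding below the plate cutoff, the plate median minus 3 SD, with a reading above zero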;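 note: signal is the median channel fluorescence of bead-bound GFP antibody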); details: Protein G beads, DSG3-Fc, scFv-GFP binding, at 10 µM, stronger effect = lower value
[14] = Nile Red efflux blockade in pump-expressing yeast – validation compound set, multiplex, phenotypic, pilot screen (AID 588506;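 active = efflux inhibition above 0.42, the validation set average plus 4 SD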;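 note: Nile Red retained in cells so higher fluorescence means more efflux inhibition; 0 = negative control wells and 1 = enniatin B 25 µM full block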); details: S. cerevisiae pump-expressing triplex, Nile Red efflux flow cytometry; at 10 µM; stronger effect = higher value; the pumps come from Candida albicans
[15] = target: ATP-binding cassette sub-family B member 6 (Homo sapiens) (UniProt Q9NP58); assay: blockers of ABCB6-driven porphyrin uptake – K562-ABCB6 cells, flow cytometry, validation set, pilot screen (AID 588550;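 active = inhibition above the screen-wide mean plus 3 SD, about 51%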;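 note: 0% = DMSO wells and 100% = benzethonium chloride 70 µM positive control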); details: K562-ABCB6 porphyrin accumulation, 1 h, at 10 µM, stronger effect = higher value
[16] = AML differentiation inducers, ER-HoxA9 marrow cells – cell-based, GFP/MAC1 double positive, flow cytometry, validation set, primary screen (AID 588685); details: stronger effect = higher value, normalized: vehicle 0, fulvestrant 100;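 note: compound exposure lasts four days before antibody staining and flow analysis; 0% = DMSO wells and 100% = 5 µM fulvestrant positive control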

Beta-2 adrenergic receptor (Homo sapiens), sequence (P07550 whole entry, looked up): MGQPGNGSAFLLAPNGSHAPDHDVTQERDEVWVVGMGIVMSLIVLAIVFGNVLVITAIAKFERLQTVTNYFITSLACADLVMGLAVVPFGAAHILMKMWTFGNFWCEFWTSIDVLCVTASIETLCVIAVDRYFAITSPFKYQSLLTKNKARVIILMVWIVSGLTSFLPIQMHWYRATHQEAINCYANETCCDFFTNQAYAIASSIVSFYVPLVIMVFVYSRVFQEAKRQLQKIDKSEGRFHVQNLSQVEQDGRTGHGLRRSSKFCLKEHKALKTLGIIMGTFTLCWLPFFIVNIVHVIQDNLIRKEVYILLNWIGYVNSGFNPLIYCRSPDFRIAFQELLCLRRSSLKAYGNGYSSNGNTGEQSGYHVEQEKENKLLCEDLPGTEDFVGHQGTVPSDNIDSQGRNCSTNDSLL
Beta-adrenergic receptor kinase 1 (Homo sapiens), sequence (P25098 whole entry, looked up): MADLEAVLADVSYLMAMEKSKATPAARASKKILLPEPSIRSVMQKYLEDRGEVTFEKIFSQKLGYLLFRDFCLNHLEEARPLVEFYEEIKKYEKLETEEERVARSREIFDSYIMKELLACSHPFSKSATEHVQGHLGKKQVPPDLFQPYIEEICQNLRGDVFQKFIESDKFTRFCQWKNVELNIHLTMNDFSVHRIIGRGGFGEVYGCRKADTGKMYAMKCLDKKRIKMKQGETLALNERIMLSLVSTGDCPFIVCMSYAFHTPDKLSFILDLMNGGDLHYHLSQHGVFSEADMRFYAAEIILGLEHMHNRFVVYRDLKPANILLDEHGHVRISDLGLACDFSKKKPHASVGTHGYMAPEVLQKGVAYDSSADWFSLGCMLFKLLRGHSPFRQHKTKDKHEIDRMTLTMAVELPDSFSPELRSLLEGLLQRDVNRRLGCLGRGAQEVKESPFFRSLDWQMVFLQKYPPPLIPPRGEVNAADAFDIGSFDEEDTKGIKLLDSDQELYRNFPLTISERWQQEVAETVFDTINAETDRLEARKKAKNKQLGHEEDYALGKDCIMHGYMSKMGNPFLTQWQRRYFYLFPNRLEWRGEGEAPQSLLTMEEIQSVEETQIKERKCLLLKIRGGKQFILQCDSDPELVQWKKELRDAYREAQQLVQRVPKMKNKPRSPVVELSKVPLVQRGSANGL
ATP-binding cassette sub-family B member 6 (Homo sapiens), sequence (Q9NP58 whole entry, looked up): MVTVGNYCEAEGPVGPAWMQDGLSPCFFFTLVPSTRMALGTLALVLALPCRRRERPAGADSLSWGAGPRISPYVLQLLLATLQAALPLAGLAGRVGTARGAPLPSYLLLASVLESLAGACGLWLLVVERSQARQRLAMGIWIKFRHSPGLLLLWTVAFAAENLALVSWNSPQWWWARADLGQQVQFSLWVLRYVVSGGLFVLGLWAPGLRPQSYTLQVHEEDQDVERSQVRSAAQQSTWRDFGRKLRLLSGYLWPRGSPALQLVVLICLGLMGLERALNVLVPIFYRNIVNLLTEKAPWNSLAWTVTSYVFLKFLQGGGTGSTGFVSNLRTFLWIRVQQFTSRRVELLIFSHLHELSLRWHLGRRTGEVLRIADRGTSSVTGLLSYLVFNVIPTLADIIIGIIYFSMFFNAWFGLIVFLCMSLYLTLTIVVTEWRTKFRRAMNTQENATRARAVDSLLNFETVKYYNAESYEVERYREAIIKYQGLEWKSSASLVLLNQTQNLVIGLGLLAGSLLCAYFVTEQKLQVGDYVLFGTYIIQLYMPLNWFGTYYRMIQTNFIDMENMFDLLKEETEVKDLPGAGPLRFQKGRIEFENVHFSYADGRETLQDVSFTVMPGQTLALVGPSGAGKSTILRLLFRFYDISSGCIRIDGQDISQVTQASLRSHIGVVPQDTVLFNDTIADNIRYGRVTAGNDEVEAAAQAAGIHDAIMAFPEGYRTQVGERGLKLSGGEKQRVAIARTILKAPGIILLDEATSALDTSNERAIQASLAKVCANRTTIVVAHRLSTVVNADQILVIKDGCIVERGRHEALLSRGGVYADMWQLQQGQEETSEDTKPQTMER
Integrin beta-1 (Homo sapiens) + Integrin alpha-4 (Homo sapiens), sequence (P05556 whole entry, looked up): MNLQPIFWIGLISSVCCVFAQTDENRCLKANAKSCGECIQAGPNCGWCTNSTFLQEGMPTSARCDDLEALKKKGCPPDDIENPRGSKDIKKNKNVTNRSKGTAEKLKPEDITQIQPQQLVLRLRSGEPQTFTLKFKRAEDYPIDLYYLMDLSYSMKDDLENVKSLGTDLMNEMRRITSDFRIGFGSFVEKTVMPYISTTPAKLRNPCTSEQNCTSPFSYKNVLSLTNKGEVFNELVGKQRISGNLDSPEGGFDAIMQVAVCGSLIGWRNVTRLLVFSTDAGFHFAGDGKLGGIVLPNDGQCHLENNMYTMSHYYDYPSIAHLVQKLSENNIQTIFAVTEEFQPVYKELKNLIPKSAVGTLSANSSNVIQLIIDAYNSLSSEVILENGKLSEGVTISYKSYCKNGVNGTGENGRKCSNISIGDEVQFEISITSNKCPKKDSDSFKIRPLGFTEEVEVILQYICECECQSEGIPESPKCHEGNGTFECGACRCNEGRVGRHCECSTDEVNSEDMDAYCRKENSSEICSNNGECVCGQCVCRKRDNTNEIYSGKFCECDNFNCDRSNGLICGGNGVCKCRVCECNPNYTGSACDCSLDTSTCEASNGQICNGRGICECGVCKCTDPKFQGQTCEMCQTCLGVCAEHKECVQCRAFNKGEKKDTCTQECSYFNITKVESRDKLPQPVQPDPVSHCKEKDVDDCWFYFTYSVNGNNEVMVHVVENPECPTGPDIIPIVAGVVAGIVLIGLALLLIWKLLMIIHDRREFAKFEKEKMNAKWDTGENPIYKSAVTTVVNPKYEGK
Integrin beta-1 (Homo sapiens) + Integrin alpha-4 (Homo sapiens), sequence (P13612 whole entry, looked up): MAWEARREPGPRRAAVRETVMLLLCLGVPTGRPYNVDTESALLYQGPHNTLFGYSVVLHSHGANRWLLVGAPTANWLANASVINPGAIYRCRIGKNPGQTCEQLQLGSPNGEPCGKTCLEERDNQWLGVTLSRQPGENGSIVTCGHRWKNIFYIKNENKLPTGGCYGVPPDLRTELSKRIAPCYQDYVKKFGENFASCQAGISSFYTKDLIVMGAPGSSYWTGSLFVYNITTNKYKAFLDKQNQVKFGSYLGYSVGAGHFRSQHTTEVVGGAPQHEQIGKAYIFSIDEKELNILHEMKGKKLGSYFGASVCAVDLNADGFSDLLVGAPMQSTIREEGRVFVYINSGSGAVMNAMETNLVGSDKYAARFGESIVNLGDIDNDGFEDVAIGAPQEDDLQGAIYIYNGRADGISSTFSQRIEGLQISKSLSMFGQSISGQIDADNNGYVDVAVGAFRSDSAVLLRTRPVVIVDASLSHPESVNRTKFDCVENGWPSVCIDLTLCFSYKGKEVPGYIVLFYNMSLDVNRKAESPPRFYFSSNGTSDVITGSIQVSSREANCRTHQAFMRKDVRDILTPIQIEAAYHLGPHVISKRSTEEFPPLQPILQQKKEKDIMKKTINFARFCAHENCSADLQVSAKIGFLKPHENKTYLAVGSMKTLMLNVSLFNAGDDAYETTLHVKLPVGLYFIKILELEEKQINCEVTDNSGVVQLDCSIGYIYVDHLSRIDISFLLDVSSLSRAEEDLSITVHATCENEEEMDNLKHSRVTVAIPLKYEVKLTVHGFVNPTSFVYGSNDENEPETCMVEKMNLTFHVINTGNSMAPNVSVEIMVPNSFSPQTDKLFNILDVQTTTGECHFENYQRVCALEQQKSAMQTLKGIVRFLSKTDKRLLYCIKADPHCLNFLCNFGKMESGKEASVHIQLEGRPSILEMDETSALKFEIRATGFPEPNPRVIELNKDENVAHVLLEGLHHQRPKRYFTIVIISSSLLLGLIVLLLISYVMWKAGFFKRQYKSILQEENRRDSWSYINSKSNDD
AP-2 complex subunit beta (Homo sapiens), sequence (P63010 whole entry, looked up, the tested form may be a part, one chain of several): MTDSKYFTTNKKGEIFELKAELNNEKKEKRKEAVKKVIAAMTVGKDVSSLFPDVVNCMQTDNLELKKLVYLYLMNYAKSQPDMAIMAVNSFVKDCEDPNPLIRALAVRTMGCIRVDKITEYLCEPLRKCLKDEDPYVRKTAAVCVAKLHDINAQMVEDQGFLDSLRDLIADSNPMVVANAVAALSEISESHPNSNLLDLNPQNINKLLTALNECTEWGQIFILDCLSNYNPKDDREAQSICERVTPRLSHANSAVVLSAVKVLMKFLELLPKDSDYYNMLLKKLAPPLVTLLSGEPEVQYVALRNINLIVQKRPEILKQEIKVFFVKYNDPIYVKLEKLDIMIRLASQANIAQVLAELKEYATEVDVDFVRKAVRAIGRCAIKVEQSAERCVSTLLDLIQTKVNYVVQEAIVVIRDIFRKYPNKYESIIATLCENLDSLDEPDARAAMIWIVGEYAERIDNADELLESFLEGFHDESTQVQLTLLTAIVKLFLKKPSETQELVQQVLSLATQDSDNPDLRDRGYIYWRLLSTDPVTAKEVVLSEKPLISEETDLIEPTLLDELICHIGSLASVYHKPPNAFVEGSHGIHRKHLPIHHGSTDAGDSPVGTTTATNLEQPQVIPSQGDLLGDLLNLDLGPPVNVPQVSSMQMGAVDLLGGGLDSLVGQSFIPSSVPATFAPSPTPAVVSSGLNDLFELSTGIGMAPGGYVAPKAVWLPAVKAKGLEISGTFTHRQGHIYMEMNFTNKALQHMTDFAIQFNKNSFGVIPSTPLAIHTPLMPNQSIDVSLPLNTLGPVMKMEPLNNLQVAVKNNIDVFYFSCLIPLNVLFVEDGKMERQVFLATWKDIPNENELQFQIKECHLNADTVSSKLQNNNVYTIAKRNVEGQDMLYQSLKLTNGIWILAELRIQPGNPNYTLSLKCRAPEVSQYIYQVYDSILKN

Row | SMILES | percent of DMSO control GFP [1] | GFP response vs DMSO [2] | percent response of DMSO control [3] | GFP response vs DMSO [4] | GFP response, % of DMSO [5] | double positive events [6] [%] | vesicle binding response [6] | inhibition [7] | superoxide response (% of plate) [8] | aptamer binding inhibition [9] | response [10] | inhibition [11] | response [12] | binding (% of control) [13] | efflux inhibition (fraction of control) [14] | inhibition [15] | differentiation response [16]
1 | O=C(N/N=C\c1cc([N+](=O)[O-])ccc1N1CCOCC1)c1ccccn1 | 107% (inactive) | 102% (inactive) | 107% (inactive) | 100% (inactive) | 103% (inactive) | 59.8 | 142% (inactive) | -7.79% (inactive) | 104% (inactive) | -2% (inactive) | -1.25% (inactive) | 1.39% (inactive) | 4.27% (inactive) | 102% (inactive) | 0.35 (inactive) | -1% (inactive) | -11.9% (inactive)
2 | COc1ccc(C2C(C(=O)c3ccco3)=C(O)C(=O)N2CC2CCCO2)cc1 (stereo not given) | 102% (inactive) | 105% (inactive) | 104% (inactive) | 99.3% (inactive) | 95.3% (inactive) | 62.9 | 351% (inactive) | -7.72% (inactive) | 105% (inactive) | 3% (inactive) | -3.98% (inactive) | 25.3% (inactive) | -4.81% (inactive) | 98.9% (inactive) | 0.05 (inactive) | 3% (inactive) | -5.62% (inactive)
3 | CC1(C)CC(=O)C2=C(C1)c1c(ccc3ccccc13)NC2c1ccco1 (stereo not given) | 98.8% (inactive) | 105% (inactive) | 93.9% (inactive) | 123% (inactive) | 99.5% (inactive) | 57 | 182% (inactive) | -8.62% (inactive) | 107% (inactive) | 6% (inactive) | 14.4% (inactive) | 13.8% (inactive) | 1.12% (inactive) | 104% (inactive) | -0.06 (inactive) | 3% (inactive) | 28% (inactive)
4 | COc1ccc(C(=O)O)cc1F | 104% (inactive) | 107% (inactive) | 107% (inactive) | 94.8% (inactive) | 103% (inactive) | 65.5 | 151% (inactive) | -1.09% (inactive) | 105% (inactive) | 3% (inactive) | 3.73% (inactive) | 15.5% (inactive) | -13.5% (inactive) | 102% (inactive) | -0.09 (inactive) | -3% (inactive) | -8.96% (inactive)
5 | Cc1ccc(/C=N/Nc2nc(C(C)(C)C)cs2)o1 | 103% (inactive) | 106% (inactive) | 95.8% (inactive) | 98.2% (inactive) | 97.8% (inactive) | 69.4 | 302% (inactive) | 17.3% (inactive) | 80.8% (inactive) | 5% (inactive) | 4.35% (inactive) | -1.54% (inactive) | 6.19% (inactive) | 102% (inactive) | 0.51 (active) | 114% (active) | 7.2% (inactive)
6 | CCC(C)n1ncn(-c2ccc(N3CCN(c4ccc(OCC5COC(Cn6cncn6)(c6ccc(Cl)cc6Cl)O5)cc4)CC3)cc2)c1=O (stereo not given) | 115% (inactive) | 110% (inactive) | 97.1% (inactive) | 133% (inactive) | 102% (inactive) | 58.2 | 22.8% (inactive) | 3.98% (inactive) | 53.9% (active) | 4% (inactive) | 8.75% (inactive) | -13.8% (inactive) | 1.4% (inactive) | 99.3% (inactive) | 0.55 (active) | 7% (inactive) | 6.49% (inactive)
7 | COc1cc(CNCCc2ccccc2F)ccc1OCC(=O)N1CCCCC1 | 98.6% (inactive) | 104% (inactive) | 96.7% (inactive) | 114% (inactive) | 100% (inactive) | 57.8 | 196% (inactive) | -1.79% (inactive) | 103% (inactive) | -1% (inactive) | -8.73% (inactive) | 22.6% (inactive) | -3.26% (inactive) | 98.2% (inactive) | -0.35 (inactive) | 2% (inactive) | 29.6% (inactive)
8 | CC(=O)Nc1c(I)c(NC(C)=O)c(I)c(C(=O)O)c1I | 89.3% (inactive) | 123% (inactive) | 104% (inactive) | 78.1% (inactive) | 94% (inactive) | 58.9 | 171% (inactive) | 10.3% (inactive) | 103% (inactive) | -1% (inactive) | -8.3% (inactive) | 2.48% (inactive) | 1.06% (inactive) | 95% (inactive) | 0.12 (inactive) | 9% (inactive) | 2.46% (inactive)
9 | NCc1ccccc1COc1ccccc1 | 105% (inactive) | 109% (inactive) | 102% (inactive) | 117% (inactive) | 111% (inactive) | 62.7 | 179% (inactive) | 2.3% (inactive) | 96.7% (inactive) | 0% (inactive) | 4.62% (inactive) | 57% (active) | -3.28% (inactive) | 98% (inactive) | 0.05 (inactive) | 6% (inactive) | -15.2% (inactive)
10 | CC(=O)N(CCC(Cc1ccccc1)c1ccco1)Cc1ccco1 (stereo not given) | 88.7% (inactive) | 145% (active) | 104% (inactive) | 77.6% (inactive) | 77.1% (inactive) | 68.1 | 172% (inactive) | -0.33% (inactive) | 96.2% (inactive) | 1% (inactive) | 5.89% (inactive) | 13.6% (inactive) | -4.34% (inactive) | 97.4% (inactive) | -0.06 (inactive) | 5% (inactive) | -3.28% (inactive)
